Values joined by “and” are separate entries in the source; they are usually repeats but may differ in a detail not shown here. Equal values may be shown once. Results filed as inconclusive are left out. Where a call stands in place of a potency, no number is given. Active and inactive are the calls of the source. Unless noted, the call rests on the fitted dose curve; in most records, active means well fitted curve in the direction sought with a large enough effect; inconclusive means small, poorly fitted or top-dose-only effect, or another doubt; inactive means no such curve, though single readings can be large; an effect the other way counts as inactive or inconclusive.
Columns and labels:
[1] = molecular target: Cytochrome P450 1A2 (Homo sapiens) (UniProt P05177); experiment: p450-cyp1a2 (AID 410; calls by dose curve; further: potency means the concentration at half of the fitted maximal effect); conditions: recombinant CYP1A2, luciferin-ME demethylation, luminescence; series mostly up to 57 µM
Chain of Cytochrome P450 1A2 (Homo sapiens) (P05177 whole entry, looked up): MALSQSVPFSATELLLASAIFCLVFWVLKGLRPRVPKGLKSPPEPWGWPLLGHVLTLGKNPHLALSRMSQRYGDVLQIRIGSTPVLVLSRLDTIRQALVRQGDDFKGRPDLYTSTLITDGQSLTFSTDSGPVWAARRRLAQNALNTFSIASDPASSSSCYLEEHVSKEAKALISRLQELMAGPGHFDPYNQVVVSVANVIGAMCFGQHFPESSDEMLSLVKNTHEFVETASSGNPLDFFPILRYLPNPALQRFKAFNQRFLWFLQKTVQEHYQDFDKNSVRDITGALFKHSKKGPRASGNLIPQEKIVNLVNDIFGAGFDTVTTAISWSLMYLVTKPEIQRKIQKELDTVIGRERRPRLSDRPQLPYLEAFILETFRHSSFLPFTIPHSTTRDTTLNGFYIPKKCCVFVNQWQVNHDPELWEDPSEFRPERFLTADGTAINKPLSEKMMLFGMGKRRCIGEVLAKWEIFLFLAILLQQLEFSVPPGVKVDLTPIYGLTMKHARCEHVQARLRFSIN
Summary of the method: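 20nM CYP1A2 with 100uM Luciferin-ME (at Km) in 100mM KPO4; compound preincubated 10 min, NADPH regeneration added, 60 min at room temperature. Luciferin quantified by luminescence after detection reagent; normalized to 57 uM furafylline.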

[2] = molecular target: Glucocorticoid receptor (Homo sapiens) (UniProt P04150); experiment: GR-EFC Redistribution (AID 451; calls by dose curve; further: potency means the concentration at half of the fitted maximal effect); conditions: CHO-K1 GR-EFC translocation, beta-gal luminescence, 2 h
Chain of Glucocorticoid receptor (Homo sapiens) (P04150 whole entry, looked up, the tested form may be a part): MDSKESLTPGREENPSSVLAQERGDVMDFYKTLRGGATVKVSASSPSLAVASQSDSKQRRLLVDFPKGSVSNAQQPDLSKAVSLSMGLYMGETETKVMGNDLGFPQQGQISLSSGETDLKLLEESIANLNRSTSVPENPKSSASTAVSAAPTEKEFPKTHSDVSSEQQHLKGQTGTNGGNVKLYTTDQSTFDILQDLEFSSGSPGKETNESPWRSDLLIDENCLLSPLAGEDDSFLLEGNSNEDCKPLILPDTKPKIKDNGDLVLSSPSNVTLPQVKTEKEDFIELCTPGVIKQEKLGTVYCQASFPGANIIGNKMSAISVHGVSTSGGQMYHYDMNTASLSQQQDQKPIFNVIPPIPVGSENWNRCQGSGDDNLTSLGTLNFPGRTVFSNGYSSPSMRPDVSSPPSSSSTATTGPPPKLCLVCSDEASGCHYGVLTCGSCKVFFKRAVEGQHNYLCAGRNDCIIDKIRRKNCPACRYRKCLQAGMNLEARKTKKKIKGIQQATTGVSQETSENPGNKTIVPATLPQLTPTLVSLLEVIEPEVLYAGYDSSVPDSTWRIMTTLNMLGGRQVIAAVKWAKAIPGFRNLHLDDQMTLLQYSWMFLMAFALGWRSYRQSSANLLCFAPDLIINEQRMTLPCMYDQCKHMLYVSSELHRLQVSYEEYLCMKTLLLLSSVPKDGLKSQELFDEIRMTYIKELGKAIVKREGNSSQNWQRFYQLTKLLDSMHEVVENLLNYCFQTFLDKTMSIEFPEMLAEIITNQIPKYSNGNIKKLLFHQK
Summary of the method: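 CHO-K1 cells stably expressing nuclear-localized β-gal enzyme acceptor and GR fused C-terminally to the enzyme donor fragment; ligand-driven nuclear translocation restores β-gal by complementation. Compounds titrated up to 46 uM final, 2 h at 37 °C; luminescence read.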

[3] = molecular target: Mitogen-activated protein kinase 10 (Mus musculus) (UniProt Q61831); experiment: JNK3 AlphaScreen Assay (AID 530; active means well fitted curve in either direction with a large enough effect, not every such curve was filed as active;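 further: kinase came from lysate of stimulated human HepG2 cells; signal reports phosphorylation of biotinylated GST-cJun 1-79 at Ser73 with 10 µM ATP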); conditions: JNK3 lysate, c-Jun phosphorylation; series mostly up to 57.1 µM
Summary of the method: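 Inhibitors reduce antibody binding to phosphorylated biotin-cJun, lowering AlphaScreen luminescence. Lysates from HepG2 cells pre-activated by IL-1beta plus TNF-alpha supplied JNK3; compounds were titrated.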

[4] = molecular target: 3',5'-cyclic-AMP phosphodiesterase 4B (Homo sapiens) (UniProt Q07343); experiment: qHTS Assay for Inhibitors of PDE-IV (AID 607; active means well fitted activation curve with a large enough effect in the main read-out, with a control signal flat, not every such curve was filed as active); conditions: HEK293 ACTOne CNG channel cells, membrane potential fluorescence; series mostly up to 22.9 µM
Chain of 3',5'-cyclic-AMP phosphodiesterase 4B (Homo sapiens) (Q07343 whole entry, looked up): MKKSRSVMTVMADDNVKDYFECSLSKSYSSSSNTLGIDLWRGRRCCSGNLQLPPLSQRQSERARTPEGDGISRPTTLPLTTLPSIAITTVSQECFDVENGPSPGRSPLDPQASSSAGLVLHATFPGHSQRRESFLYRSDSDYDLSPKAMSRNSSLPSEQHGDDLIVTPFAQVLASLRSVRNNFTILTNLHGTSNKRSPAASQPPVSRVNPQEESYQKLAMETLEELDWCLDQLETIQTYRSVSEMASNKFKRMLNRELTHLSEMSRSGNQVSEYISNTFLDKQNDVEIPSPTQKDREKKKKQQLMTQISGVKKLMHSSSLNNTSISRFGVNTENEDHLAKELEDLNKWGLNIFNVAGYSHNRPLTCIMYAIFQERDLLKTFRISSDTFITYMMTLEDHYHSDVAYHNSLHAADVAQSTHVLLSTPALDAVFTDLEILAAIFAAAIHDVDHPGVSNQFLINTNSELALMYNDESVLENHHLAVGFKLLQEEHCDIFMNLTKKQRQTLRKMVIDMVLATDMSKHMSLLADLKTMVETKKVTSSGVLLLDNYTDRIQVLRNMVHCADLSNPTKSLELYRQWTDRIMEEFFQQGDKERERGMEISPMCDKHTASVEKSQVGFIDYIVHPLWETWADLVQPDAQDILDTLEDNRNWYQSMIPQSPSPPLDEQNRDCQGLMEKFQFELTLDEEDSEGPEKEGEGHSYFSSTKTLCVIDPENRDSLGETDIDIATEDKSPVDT
Summary of the method: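 Cell-based read-out of cAMP via a modified cyclic nucleotide-gated channel and membrane potential dye (535/590 nm) in HEK293 cells expressing PDE4 endogenously. Compounds tested up to 22.9 uM final; 100 uM RO 20-1724 reference.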

[5] = qHTS Assay for Lipid Storage Modulators (AID 1519; calls by dose curve); conditions: Drosophila S3 cells, BODIPY lipid droplet/cell ratio, laser cytometry, cells loaded with oleic acid; for activity change, negative = inhibition: at 57.5 µM (top of the series)
Summary of the method: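 Cells seeded at 5,000 per well were treated with compounds over a concentration series and loaded with oleic acid (400 uM, as added). Lipid droplet fluorescence (488 nm excitation, 500-530 nm channel) was read by laser-scanning cytometry and normalized to 20 uM Triacsin C.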

[6] = molecular target: DNA dC->dU-editing enzyme APOBEC-3G (Homo sapiens) (UniProt Q9HC16); experiment: qHTS for inhibitors of Vif-A3G interactions: Validation (AID 588379); conditions: Vif-A3G protein interaction assay; series mostly up to 46.1 µM
Chain of DNA dC->dU-editing enzyme APOBEC-3G (Homo sapiens) (Q9HC16 whole entry, looked up): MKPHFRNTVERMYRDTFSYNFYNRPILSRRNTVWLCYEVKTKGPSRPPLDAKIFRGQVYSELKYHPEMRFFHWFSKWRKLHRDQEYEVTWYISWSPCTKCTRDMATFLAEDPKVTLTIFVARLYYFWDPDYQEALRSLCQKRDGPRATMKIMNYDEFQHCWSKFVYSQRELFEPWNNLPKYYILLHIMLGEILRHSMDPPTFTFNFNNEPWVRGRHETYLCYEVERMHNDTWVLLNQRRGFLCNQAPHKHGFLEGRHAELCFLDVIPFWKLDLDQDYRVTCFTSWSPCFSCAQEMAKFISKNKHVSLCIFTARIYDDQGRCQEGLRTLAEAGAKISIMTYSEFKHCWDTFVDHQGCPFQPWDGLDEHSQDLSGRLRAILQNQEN
Summary of the method: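 HeLa cells stably expressing Vif and A3G-eYFP, 700 cells/well, incubated overnight at 37 deg C, then exposed to compound overnight at 37 deg C. Inhibition of Vif-mediated degradation read as increased yellow fluorescence (Ex 488/Em 500-530) by laser-scanning cytometry.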

[7] = system: Zika virus NS2B-NS3 protease; experiment: Primary screen GU AMC qHTS for Zika virus inhibitors (AID 1347154); conditions: Zika NS2B-NS3 unlinked protease, AMC fluorogenic substrate; series mostly up to 54.1 µM; further: nearly all actives have a fitted effect of over 70% in size
Summary of the method: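 Unlinked Zika NS2B hydrophilic domain/NS3 protease domain noncovalent complex (25 nM final) in 10 mM Tris-HCl pH 8.0, 0.01% Tween 20, with AMC peptide substrate. Fluorescence (ex 340, em 450 nm) change over 15 min, room temperature; percent inhibition fitted to 4-parameter Hill equation.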

[8] = Primary qHTS for small molecule stabilizers of the endoplasmic reticulum resident proteome: Secreted ER Calcium Modulated Protein (SERCaMP) assay (AID 1508630); conditions: SH-SY5Y GLuc-SERCaMP (Gaussia luciferase released on ER calcium loss) secretion, thapsigargin, luminescence; series mostly up to 38.4 µM
Summary of the method: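 GLuc-SERCaMP-expressing SH-SY5Y cells, pretreated 16 h with compound, are challenged with thapsigargin to empty ER calcium stores; after 4 h, coelenterazine is added directly to the medium and luminescence is imaged.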

[9] = molecular target: Glucocorticoid receptor (Homo sapiens) (UniProt P04150); experiment: GR-GFP Redistribution (AID 450;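 active means compounds whose dose series gives a full or clear partial fitted curve of increased nuclear translocation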; further: potency means the concentration at half of the fitted maximal effect); conditions: U2OS GR-GFP nuclear translocation, laser cytometry, 2 h
[10] = molecular target: Ubiquitin carboxyl-terminal hydrolase 1 (Homo sapiens) (UniProt O94782); experiment: Inhibitors of USP1/UAF1: Pilot qHTS (AID 504865); conditions: purified USP1/UAF1, Ub-rhodamine cleavage fluorescence; series mostly up to 114 µM;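 further: rhodamine fluorescence freed from ubiquitin-rhodamine substrate followed over time; top concentration of the series differs between compounds; nearly all actives have a fitted effect of over 35% in size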
Chain of Ubiquitin carboxyl-terminal hydrolase 1 (Homo sapiens) (O94782 whole entry, looked up): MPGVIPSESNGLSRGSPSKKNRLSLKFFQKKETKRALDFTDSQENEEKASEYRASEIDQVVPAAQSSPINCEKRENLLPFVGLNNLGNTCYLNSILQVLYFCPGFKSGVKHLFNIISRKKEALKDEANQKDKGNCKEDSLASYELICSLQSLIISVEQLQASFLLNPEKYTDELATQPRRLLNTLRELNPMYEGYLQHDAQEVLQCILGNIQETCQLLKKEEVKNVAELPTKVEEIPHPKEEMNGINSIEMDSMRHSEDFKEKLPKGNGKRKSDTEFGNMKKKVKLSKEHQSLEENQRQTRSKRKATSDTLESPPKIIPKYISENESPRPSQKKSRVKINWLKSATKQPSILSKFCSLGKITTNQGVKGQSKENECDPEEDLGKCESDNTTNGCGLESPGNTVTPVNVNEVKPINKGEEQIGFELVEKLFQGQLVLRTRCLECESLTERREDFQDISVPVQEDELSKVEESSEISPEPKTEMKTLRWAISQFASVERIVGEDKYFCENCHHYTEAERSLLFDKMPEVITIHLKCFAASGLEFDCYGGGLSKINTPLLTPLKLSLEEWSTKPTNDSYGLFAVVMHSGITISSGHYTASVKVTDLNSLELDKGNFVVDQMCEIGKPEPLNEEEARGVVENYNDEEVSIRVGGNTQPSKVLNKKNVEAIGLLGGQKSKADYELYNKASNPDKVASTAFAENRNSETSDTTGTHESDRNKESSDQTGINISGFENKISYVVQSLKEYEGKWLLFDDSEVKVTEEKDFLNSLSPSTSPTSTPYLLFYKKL
Summary of the method: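 Enzyme-free wells gave the negative control, while test wells held 1nM USP1/UAF1 preincubated with compound for 15 min at room temperature. Ub-Rho at 150nM final started the reaction, and fluorescence at 480/540 nm was recorded kinetically.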

[11] = molecular target: Cytochrome P450 3A4 (Homo sapiens) (UniProt P08684); experiment: qHTS Assay for Activators of Cytochrome P450 3A4 (AID 885); conditions: recombinant CYP3A4, Luciferin-PPXE luminescence, 60 min; series mostly up to 57.1 µM; further: nearly all actives have a fitted effect of over 65% in size
Chain of Cytochrome P450 3A4 (Homo sapiens) (P08684 whole entry, looked up): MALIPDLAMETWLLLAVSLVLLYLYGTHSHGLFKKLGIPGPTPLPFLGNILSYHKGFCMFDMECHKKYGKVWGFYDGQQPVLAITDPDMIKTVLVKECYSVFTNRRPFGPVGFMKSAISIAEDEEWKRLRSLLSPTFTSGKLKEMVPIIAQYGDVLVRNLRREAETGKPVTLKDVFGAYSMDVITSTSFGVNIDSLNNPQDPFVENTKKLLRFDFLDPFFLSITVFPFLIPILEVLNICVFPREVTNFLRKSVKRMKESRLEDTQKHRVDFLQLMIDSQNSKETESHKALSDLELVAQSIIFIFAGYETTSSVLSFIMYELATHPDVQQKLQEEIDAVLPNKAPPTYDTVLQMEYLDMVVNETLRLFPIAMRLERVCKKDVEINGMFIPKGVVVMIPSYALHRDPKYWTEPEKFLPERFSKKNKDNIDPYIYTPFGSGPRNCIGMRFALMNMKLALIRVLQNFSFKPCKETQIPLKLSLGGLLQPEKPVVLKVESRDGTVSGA
Summary of the method: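 Signal was normalized against complete inhibition by 57 uM ketoconazole. The reaction used 20nM CYP3A4 with 25uM Luciferin-PPXE, 10-min compound preincubation and a 60-min NADPH-supported step at RT.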

[12] = measured here: cell count channel max response
[13] = measured here: lipid channel max response

Structure (SMILES) | Potency [1] | Potency [2] | Potency [3] | Potency [4] | activity change, negative = inhibition [5] | max response [5, 12] | max response [5, 13] | Potency [6] | Potency [7] | Potency [8] | Potency [9] | Potency [10] | Potency [11]
N[C@@H](C(=O)O)[C@H](CC(=O)O)c1ccc(Cl)cc1 | inactive | > 46 µM (inactive) | inactive | inactive | -4.76% (inactive) | -14.9% | -17.6% | inactive | inactive | inactive | – | – | –
CC(=O)N1CCN(C)CC1 | 31.6 µM (active) | > 46 µM (inactive) | inactive | inactive | -3.74% (inactive) | -2.52% | -5.67% | inactive | inactive | inactive | > 46 µM (inactive) | – | –
OC[C@@H]1O[C@@H](n2cnc3c(N[C@H]4CCC[C@@H]4O)ncnc32)[C@H](O)[C@H]1O | – | > 46 µM (inactive) | inactive | inactive | 3.72% (inactive) | -18.9% | -17.5% | inactive | inactive | inactive | > 46 µM (inactive) | inactive | –
c1ccc2oc(C3=NCCN3)cc2c1 | 5.01 µM (active) | > 46 µM (inactive) | inactive | – | -5.14% (inactive) | -13.1% | -18.7% | inactive | inactive | inactive | > 46 µM (inactive) | – | –
COc1cc(N)c(Cl)cc1C(=O)CCC1CCN(CCNS(C)(=O)=O)CC1 | inactive | > 46 µM (inactive) | – | inactive | 6.39% (inactive) | 24.1% | 32.4% | inactive | inactive | inactive | > 46 µM (inactive) | inactive | inactive
COc1cc(N)c(Cl)cc1C(=O)OCCCN1CCCCC1 | inactive | > 46 µM (inactive) | inactive | inactive | 2.57% (inactive) | 19.2% | 21.4% | inactive | inactive | inactive | > 46 µM (inactive) | – | inactive
CCS(=O)(=O)N(C)[C@@H]1c2cc(C#N)ccc2OC(C)(C)[C@H]1O | – | > 46 µM (inactive) | inactive | inactive | 2.68% (inactive) and 2.28% (inactive) | 17.8% and 15.2% | 22.1% and 18.9% | inactive | inactive | inactive | > 46 µM (inactive) | inactive | inactive
CCCCCCCCCCCCC/C=C\[C@@H](O)[C@H](CO)NC(C)=O | 20 µM (active) | > 46 µM (inactive) | inactive | – | -6.83% (inactive) | 9.95% | -0.444% | inactive | inactive | inactive | > 46 µM (inactive) | – | –

Source: PubChem BioAssay (NCATS)
